PubChem BioAssay AID602230 (The Scripps Research Institute Molecular Screening Center, 2012)
The whole screen tested about 1,400 compounds, of which about 450 (32%) were called active. A selection follows. Values without a mark were called inactive. No stated cut-off is given here; in the data, active means inhibition above about 16%; inactive means the rest.

target: Lon protease (Escherichia coli (strain K12)) (UniProt P0A9M0); assay: inhibition of eLon from E. coli – biochemical, fluorescence polarization, confirmation (AID 602230);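 further: 0% = enzyme with probe and DMSO and 100% = no enzyme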; conditions: purified E. coli Lon, at 7.94 µM, hits give high values
Sequence (P0A9M0 whole entry, looked up): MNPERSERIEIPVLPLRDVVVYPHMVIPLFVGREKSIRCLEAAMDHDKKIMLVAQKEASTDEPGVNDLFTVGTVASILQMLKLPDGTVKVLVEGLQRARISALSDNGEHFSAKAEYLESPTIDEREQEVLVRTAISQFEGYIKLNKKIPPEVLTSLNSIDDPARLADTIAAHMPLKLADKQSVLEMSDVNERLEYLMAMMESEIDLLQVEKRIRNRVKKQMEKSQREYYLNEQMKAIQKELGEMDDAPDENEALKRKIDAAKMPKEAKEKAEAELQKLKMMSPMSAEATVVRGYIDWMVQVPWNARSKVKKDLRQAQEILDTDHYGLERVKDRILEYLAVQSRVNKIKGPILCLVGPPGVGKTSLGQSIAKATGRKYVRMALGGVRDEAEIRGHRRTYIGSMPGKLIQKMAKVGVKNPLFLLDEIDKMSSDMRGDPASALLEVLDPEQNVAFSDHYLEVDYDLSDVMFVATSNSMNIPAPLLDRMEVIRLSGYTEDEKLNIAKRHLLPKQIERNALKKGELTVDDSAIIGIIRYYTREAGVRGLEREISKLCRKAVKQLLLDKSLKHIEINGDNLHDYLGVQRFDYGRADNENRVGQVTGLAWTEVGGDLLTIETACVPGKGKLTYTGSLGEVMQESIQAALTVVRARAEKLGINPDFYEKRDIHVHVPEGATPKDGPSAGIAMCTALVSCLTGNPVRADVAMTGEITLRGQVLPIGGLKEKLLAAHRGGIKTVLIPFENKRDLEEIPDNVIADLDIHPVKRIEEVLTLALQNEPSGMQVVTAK

Compound	inhibition
COc1ccc(C(=O)NC(C)CCc2ccccc2)c(OC)c1 (stereo unspecified)	-4.57%
CCCCOCCCNC(=O)C[C@@H]1C[C@@]2(C(=O)OC)CCCCC=C2N(CCC2=CCCCC2)C1=O	9.11%
CN1c2ccc(C=O)c3c(C=O)ccc(c23)N(C)C1(C)C	68.6% (active)
CCOCCN(C=O)c1cccc(OC)c1	-7.16%
COc1ccc2[nH]c(C)c(CCN(Cc3cccs3)C(=S)Nc3ccccc3OC)c2c1	3.35%
O=C1c2ccccc2C(=O)c2c1cccc2N1CCN(CCO)CC1	27.1% (active)
Nc1ccc2nc3c(=O)[nH]c(=S)[nH]c3nc2c1	198% (active)
COC(=O)C[n+]1cccc2ccccc21	116% (active)
CCCSc1ccc([C@H]2N[C@@](Cc3ccccc3)(C(=O)OC)[C@H]3C(=O)N(C)C(=O)[C@@H]23)cc1	-4.5%
CCOC(=O)N1CCC(NC(=O)Cc2cn(C)c3ccccc23)CC1	-16.7%
CNS(=O)(=O)c1ccc2c(c1)[nH]c(=S)n2C	4.74%
Clc1ccccc1CSc1nnc(-c2ccco2)c(-c2ccco2)n1	-6.52%
COc1cc([C@H](Cc2ccccc2)NC(C)=O)oc(=O)c1	28.5% (active)
Cc1ccc2c(c1)nnc1nnc(SCC(=O)O)n12	33.8% (active)
N#CC1=C(N)OC2=C(C(=O)CCC2)C1C1CC=CCC1 (stereo unspecified)	2.64%
Cc1cccc(N2CCC(NCc3c(C(=O)N4CCCCC4)nc4c(C)cccn34)CC2)c1	-4.25%
CN(C)Cc1c(C(=O)N/N=C/c2ccccc2OCc2ccc(F)cc2)nnn1-c1nonc1N	4.47%
COCCn1c(N)c(NCc2ccccc2)c(=O)[nH]c1=O	7.51%
Cc1ccc(S(=O)(=O)CCC(=O)OCc2ccccc2)cc1	-7.16%
Cc1cc2nc3c(=O)n(Cc4ccccc4)c(=O)[nH]c3nc2cc1N	153% (active)
COc1ncnc2c1N=C1CC(C)(C)CC(N)=C1S2	111% (active)
Cc1cccn2c(=O)c3cc(C#N)c(=NC(=O)c4cccnc4)n(CC4CCCO4)c3nc12 (stereo unspecified)	-2.72%
Cc1ccc2nc3c(cc(C(=O)NCCc4ccccc4)c(=N)n3CC3CCCO3)c(=O)n2c1 (stereo unspecified)	3.71%
COc1ccc(CC(=O)Nc2ccc(-c3nnc(-c4ccccc4)o3)cc2)cc1	-10.3%
COc1ccc(Nc2nc(-c3cccnc3)nc3ccccc23)cn1	39.8% (active)
COc1ccc(N2CCN(C3CCCCC3NS(=O)(=O)c3ccccc3)CC2)cc1 (stereo unspecified)	-0.98%
